The test system of experiment [1] is Wnt5a (protein binding on small-molecule microarray). In words: Wnt5a binders on small-molecule microarray, primary screen, biophysical, 635/667 nm fluorescence (AID 1142).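 Note: fluorescence read at 667 nm with signal to noise per printed feature.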 The following applies: 635 nm fluorescence, higher = more signal.
A short description of experiment [2]: cell viability in Huh7 cells, primary screen, cytotoxicity control for HCV replication inhibitor project, CellTiter-Glo luminescence, basal, 48 h (AID 1143).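 Note: Huh7 hepatoma cells carrying a hepatitis C replication reporter with no stimulus; test concentration not given here.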 Particulars: Huh7 HCV replicon, higher = more signal, called active from +8 up or from −8 down.
Experiment [3] is described as follows: P. aeruginosa biofilm formation inhibitors, primary screen, PAO1 strain, BacTiter-Glo luminescence, LB-PBS (AID 1144). Particulars: 12 h, higher = more signal.
The nature of experiment [4]: CREB reporter modulators without forskolin, primary screen, cell-based, PC12, CRE-LacZ reporter, unstimulated (AID 1145). The following applies: no forskolin, luminescence, 4.5 h, higher = more signal, called active from +8 up or from −8 down.
The nature of experiment [5]: CREB reporter modulators under forskolin, primary screen, cell-based, PC12, CRE-LacZ reporter, forskolin-stimulated (AID 1146).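 Note: PC12 cells with 6xCRE LacZ reporter stimulated by forskolin 10 µM; beta-galactosidase reporter signal reflecting CREB driven transcription.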 The following applies: luminescence, 4.5 h, higher = more signal, called active from +8 up or from −8 down.
The target of experiment [6] is Streptavidin (Streptomyces avidinii) (UniProt P22629). Briefly: streptavidin binders on small-molecule microarray, primary screen, artefact control for SMM compound annotation, biophysical, 635/667 nm fluorescence (AID 1147).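 Note: signal reflects streptavidin binding to arrayed compounds as a control protein.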 Particulars: streptavidin binding, higher = more signal.
Streptavidin (Streptomyces avidinii), sequence (P22629 whole entry, looked up): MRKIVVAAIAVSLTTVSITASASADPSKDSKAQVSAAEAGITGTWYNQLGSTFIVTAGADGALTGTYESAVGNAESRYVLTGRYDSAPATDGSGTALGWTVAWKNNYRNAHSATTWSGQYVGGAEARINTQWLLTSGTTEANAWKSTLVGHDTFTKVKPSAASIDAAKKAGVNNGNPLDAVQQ
Experiment [7] in a line: small-molecule binders of probe aInhba, primary screen, biochemical, small-molecule microarray, 635/667 nm fluorescence (AID 1148).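 Note: score merges 667nm spot fluorescence with signal-to-noise for antibody binding to printed compounds.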 The following applies: higher = more signal.
Experiment [8] deals with Torsin-1A (Homo sapiens) (UniProt O14656). Briefly: torsin A binders from cell lysate, primary screen, small-molecule microarray, wild-type, 635/667 nm (AID 1149). The following applies: COS7 hTOR1A-WT lysate, 635 nm fluorescence, higher = more signal.
Torsin-1A (Homo sapiens), sequence (O14656 whole entry, looked up): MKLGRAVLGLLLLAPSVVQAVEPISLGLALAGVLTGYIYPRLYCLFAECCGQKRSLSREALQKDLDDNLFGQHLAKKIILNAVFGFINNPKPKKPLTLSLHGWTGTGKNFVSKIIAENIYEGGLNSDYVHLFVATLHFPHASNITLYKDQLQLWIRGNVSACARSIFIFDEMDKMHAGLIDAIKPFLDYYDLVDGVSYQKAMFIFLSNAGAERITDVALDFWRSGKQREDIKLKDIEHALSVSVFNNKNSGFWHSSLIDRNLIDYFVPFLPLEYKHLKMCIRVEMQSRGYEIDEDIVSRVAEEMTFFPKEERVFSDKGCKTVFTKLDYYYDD
The target is the same in experiment [9]. In words: small-molecule binders of mutant TOR1A in lysate, primary screen, cell lysate, small-molecule microarray, COS7 lysate, 635/667 nm fluorescence (AID 1150).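 Note: score pools 667 nm emission and signal to noise measuring lysate protein binding.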 The following applies: COS7 hTOR1A mutant lysate, 635 nm fluorescence, higher = more signal.
In experiment [10] the test system is Sonic hedgehog protein (Shh). In words: small-molecule binders of Shh protein, primary screen, biochemical, small-molecule microarray, 635/667 nm fluorescence (AID 1151).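 Note: Shh protein binding to compounds spotted on small-molecule microarray slides; score combines spot fluorescence intensity with signal-to-noise across triplicate slides.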 Particulars: small-molecule microarray binding, 635 nm fluorescence; higher = more signal.
Experiment [11] is described as follows: E. coli DRC41 culture turbidity changes, primary screen, E. coli filamentation inducer project, strain DRC41, OD650, 48 h (AID 1152).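 Note: E. coli MC1000 strain DRC41 lacking acrAB efflux pump and sulA.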 Particulars: E. coli DRC41 (acrAB sulA), higher = more signal, called active from +8 up or from −8 down.
A short description of experiment [12]: small-molecule binders of probe aLefty1, primary screen, biochemical, small-molecule microarray, 635/667 nm fluorescence (AID 1153).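 Note: score merges spot fluorescence with signal-to-noise ratio from the scanned slide images.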 Particulars: higher = more signal.
Experiment [13] can be described thus: PSAC antagonists in infected red cells, primary screen, cell-based, P. falciparum Indochina, OD700, 1 h (AID 1154). The following applies: P. falciparum Indochina infected RBC osmotic lysis, higher = more signal, called active from +8 up or from −8 down.
Experiment [14] can be described thus: PSAC antagonists in infected red cells, primary screen, cell-based, P. falciparum Indochina, OD700, 2 h (AID 1155).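 Note: lysis reports solute entry through the parasite surface anion channel PSAC; channel blockers reduce lysis of infected cells.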 The following applies: P. falciparum Indochina infected erythrocytes, osmotic lysis OD700; higher = more signal, called active from +8 up or from −8 down.
The nature of experiment [15]: osmotic lysis modulators in infected erythrocytes, primary screen, PSAC antagonist project, cell-based, P. falciparum Indochina, OD700, 3 h (AID 1156). The following applies: higher = more signal, called active from +8 up or from −8 down.
Experiment [16] can be described thus: PSAC antagonists in infected red cells, primary screen, cell-based, P. falciparum Indochina, OD700, 18 h (AID 1157). The following applies: P. falciparum Indochina infected erythrocytes, osmotic lysis OD700, 18 h; higher = more signal, called active from +8 up or from −8 down.
Experiment [17] is described as follows: modulators of S6 phosphorylation in cells, primary screen, cell-based, A549, cytoblot, luminescence, serum-stimulated (AID 1158).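 Note: serum-stimulated A549 lung adenocarcinoma cells; signal is phosphorylated S6 detected by cytoblot immunostaining with HRP secondary.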 The following applies: A549 phospho-S6 cytoblot, 5 h, higher = more signal.
The target of experiment [18] is NADPH oxidase 2 (Homo sapiens) (UniProt P04839). Briefly: NOX2-dependent H2O2 signal modulators, primary screen, NOX inhibitor project, cell-based, HEK293-NOX2, PMA-stimulated, Amplex Red fluorescence (AID 1159). Note: test concentration not given here. Particulars: 45 min, higher = more signal, called active from +8 up or from −8 down.
NADPH oxidase 2 (Homo sapiens), sequence (P04839 whole entry, looked up): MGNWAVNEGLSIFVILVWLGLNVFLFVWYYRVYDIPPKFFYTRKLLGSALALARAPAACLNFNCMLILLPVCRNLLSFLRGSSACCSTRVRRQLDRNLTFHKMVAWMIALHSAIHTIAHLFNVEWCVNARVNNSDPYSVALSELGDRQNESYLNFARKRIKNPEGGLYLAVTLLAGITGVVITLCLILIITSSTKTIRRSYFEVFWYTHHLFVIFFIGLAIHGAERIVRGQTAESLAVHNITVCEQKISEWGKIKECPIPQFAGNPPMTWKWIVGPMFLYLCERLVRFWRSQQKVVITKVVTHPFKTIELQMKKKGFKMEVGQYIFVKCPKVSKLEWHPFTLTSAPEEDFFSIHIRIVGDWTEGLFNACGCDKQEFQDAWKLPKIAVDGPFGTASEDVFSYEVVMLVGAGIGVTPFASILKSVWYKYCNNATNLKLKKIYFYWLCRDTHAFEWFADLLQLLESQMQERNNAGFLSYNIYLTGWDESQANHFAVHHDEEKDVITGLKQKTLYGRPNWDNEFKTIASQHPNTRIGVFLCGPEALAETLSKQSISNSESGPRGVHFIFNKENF
The target of experiment [19] is NADPH oxidase 4 (Homo sapiens) (UniProt Q9NPH5). Briefly: NOX4-dependent H2O2 signal modulators, primary screen, NOX inhibitor project, cell-based, HEK293-NOX4, tetracycline-induced, Amplex Red fluorescence (AID 1160). Particulars: 45 min, higher = more signal, called active from +8 up or from −8 down.
NADPH oxidase 4 (Homo sapiens), sequence (Q9NPH5 whole entry, looked up): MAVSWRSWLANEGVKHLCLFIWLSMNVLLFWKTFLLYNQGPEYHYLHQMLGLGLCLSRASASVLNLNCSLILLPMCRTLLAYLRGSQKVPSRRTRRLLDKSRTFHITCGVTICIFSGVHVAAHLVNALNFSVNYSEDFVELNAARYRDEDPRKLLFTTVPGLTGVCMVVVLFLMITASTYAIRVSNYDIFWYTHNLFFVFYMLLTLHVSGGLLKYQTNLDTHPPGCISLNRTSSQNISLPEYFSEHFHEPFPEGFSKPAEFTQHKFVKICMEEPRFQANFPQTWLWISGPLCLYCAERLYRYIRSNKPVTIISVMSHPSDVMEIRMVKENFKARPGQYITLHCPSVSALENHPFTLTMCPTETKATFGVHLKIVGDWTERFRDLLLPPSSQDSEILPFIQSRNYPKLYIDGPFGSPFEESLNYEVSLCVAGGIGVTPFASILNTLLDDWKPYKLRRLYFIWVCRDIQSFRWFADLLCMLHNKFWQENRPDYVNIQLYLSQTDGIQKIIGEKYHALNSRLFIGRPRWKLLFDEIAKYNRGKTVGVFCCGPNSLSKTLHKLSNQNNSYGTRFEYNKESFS
In experiment [20] the target is NADPH oxidase 5 (Homo sapiens) (UniProt Q96PH1). Briefly: NOX5-dependent H2O2 signal modulators, primary screen, NOX inhibitor project, cell-based, HEK293-NOX5, Amplex Red fluorescence (AID 1161). Particulars: HEK293-NOX5, ionomycin, 45 min, higher = more signal.
NADPH oxidase 5 (Homo sapiens), sequence (Q96PH1 whole entry, looked up): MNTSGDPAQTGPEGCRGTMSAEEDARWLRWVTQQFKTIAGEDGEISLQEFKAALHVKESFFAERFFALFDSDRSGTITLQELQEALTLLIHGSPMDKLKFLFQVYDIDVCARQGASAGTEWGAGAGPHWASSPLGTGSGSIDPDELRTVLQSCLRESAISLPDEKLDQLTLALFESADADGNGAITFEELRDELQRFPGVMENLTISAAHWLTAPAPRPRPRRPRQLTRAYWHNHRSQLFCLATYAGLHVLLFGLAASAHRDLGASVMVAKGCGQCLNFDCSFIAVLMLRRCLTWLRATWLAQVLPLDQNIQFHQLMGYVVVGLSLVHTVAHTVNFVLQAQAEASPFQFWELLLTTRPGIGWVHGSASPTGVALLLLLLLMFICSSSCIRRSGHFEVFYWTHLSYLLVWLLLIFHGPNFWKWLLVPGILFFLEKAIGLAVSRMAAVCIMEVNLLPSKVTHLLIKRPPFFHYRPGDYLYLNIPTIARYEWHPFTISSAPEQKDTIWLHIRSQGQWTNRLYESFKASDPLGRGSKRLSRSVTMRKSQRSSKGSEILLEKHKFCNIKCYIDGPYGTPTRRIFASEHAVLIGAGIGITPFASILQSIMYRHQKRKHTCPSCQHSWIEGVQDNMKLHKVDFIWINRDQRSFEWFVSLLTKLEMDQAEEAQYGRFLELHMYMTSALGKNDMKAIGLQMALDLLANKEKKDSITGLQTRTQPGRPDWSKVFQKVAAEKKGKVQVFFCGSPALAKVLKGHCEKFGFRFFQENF

Active and inactive are the calls of the source. Unless noted, the rule behind the calls is not given here.

On to `C#C[C@@H]1Oc2ccccc2S(=O)(=O)N2CCC[C@H]12`, for which the composite z-score in experiment [1] is 0.0869; in experiment [6] it was 0.261; in experiment [7], -0.154; with Torsin-1A (Homo sapiens) [8] it was -0.0705; with Torsin-1A (Homo sapiens) [9], 0.0535; in experiment [10] it was 0.101. Further, the composite z-score in [12] turned out to be 0.149. For the same compound, the z-score in experiment [2] is 0.299 (inactive); in [3], 0.405 (inactive); in experiment [4], 1.58 (inactive); in experiment [5] it was 0.14 (inactive); in [11] it was -1.16 (inactive); in experiment [13] it was 0.217 (inactive). The z-score was 0.676 (inactive) in [14]; -0.0722 (inactive) in experiment [15]; 0.107 (inactive) in experiment [16]; -0.222 in experiment [17]; 0.0921 (inactive) in [18]; -1.48 (inactive) in experiment [19]. Moreover, the z-score in experiment [20] is -0.194.

As to `O=C1C2C=CC(C(O)c3ccc([N+](=O)[O-])cc3)N(Nc3ccc([N+](=O)[O-])cc3)C2C(=O)N1c1ccccc1` (stereo not given), the composite z-score in experiment [1] is 0.71; in experiment [6] it was 0.903; in experiment [7], 0.154; with Torsin-1A (Homo sapiens) [8], 0.128; with Torsin-1A (Homo sapiens) [9] it was 0.726; in experiment [10] it was -0.114. Further, the composite z-score in [12] came out at 0.446. The z-score in [2] was 0.301 (inactive); in [3] it was -0.328 (inactive); in experiment [4], -0.228 (inactive); in experiment [5] it was 0.554 (inactive); in [11], -1.39 (inactive); in experiment [13], 12.9 (active). Further, the z-score in [14] was 1.96 (inactive); in experiment [15], 0.958 (inactive); in [16], 1.02 (inactive); in [17] it was -0.922; in [18], -1.24 (inactive); in experiment [19], -2.87 (inactive). This compound also yielded a z-score in experiment [20] of -2.36.

`CC1CC/C=C\[C@H]2OC34C=CCN(Cn5nnc6ccccc65)C(=O)[C@H]3N(CCO)C(=O)[C@@H]4C2C(=O)O1` (stereo not given in full): the composite z-score in [1] was -0.335; in experiment [6] it was -0.923; in experiment [7], -0.0719; in the experiment with Torsin-1A (Homo sapiens) [8], 2.73; with Torsin-1A (Homo sapiens) [9], 2.11; in experiment [10], -0.0981. The composite z-score in [12] is -0.155. Moreover, the z-score in experiment [2] was -2.74 (inactive); in experiment [3] it was -2.49 (inactive); in experiment [4] it was -1.44 (inactive); in experiment [5] it was -1.01 (inactive); in experiment [11] it was 2.49 (inactive); in [13], 2.87 (inactive). For the same compound, the z-score in [14] was 0.218 (inactive); in [15], -1.23 (inactive); in experiment [16], -0.752 (inactive); in experiment [17], 1.03; in experiment [18] it was 1.44 (inactive); in [19], 0.285 (inactive). Also, the z-score in [20] was found to be 2.67.

Turning to `CC(=O)O[C@H]1C2=C(C(=O)[C@@H]3O[C@@H]31)[C@H]1C(C)O[C@@H]2[C@@]23C(=O)[C@@H]4O[C@@H]4[C@@H](O)C2=CO[C@H](C)[C@@H]13` (stereo not given in full), the composite z-score in experiment [1] is 0.129; in experiment [6], -0.503; in experiment [7], -0.214; with Torsin-1A (Homo sapiens) [8], 0.0116; in the experiment with Torsin-1A (Homo sapiens) [9] it was 0.0652; in [10], 0.283. This compound also returned a composite z-score in experiment [12] of -0.191. Further, the z-score was -1.6 (inactive) in experiment [2]; 0.968 (inactive) in experiment [3]; 0.108 (inactive) in experiment [4]; 4.27 (inactive) in experiment [5]; -0.0954 (inactive) in experiment [11]; -0.0129 (inactive) in [13]. Moreover, the z-score in experiment [14] is -0.215 (inactive); in experiment [15], -0.0291 (inactive); in experiment [16], -0.12 (inactive); in [17], -0.56; in [18], 0.735 (inactive); in experiment [19], 0.358 (inactive). This compound gave a z-score in [20] of -0.388.

Source of the values: PubChem BioAssay.
